This note sets out measurements from PubChem BioAssay (NCATS).

A short description of assay [1]: qHTS of pediatric cancer cell lines to identify multiple opportunities for drug repurposing: Confirmatory screen for BT-12 cells (AID 1347112).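 Further: viability read after 48 h of compound exposure; nearly all actives have a fitted effect of over 55% in size.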 In outline:
(§1)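 Cells (500-1,000/well) rested 5 h, then received compounds for 48 h; metabolically active cells were measured by CellTiter-Glo luminescence. Final concentrations spanned up to 46 µM (MIPE, 11-point) or 0.59 nM-46 µM (NPC, 8-point) in primary screens, 11-point in follow-ups.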

Assay [2] can be described thus: qHTS of pediatric cancer cell lines to identify multiple opportunities for drug repurposing: Confirmatory screen for LAN-5 cells (AID 1347113). Further: nearly all actives have a fitted effect of over 65% in size. A digest of the protocol: as §1
A general note: Quantitative high-throughput screening tests each substance at several concentrations.

A short description of assay [3]: qHTS of pediatric cancer cell lines to identify multiple opportunities for drug repurposing: Confirmatory screen for DAOY cells (AID 1347114). Further: nearly all actives have a fitted effect of over 65% in size. In outline:
(§2)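 Viability measured as metabolically active cells via CellTiter-Glo luminescence following 48 hours of compound exposure, 11-point dilutions in confirmatory testing. 500-1,000 cells/well plated 5 hours before dosing; controls were DMSO and 2.3 µM bortezomib.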

A short description of assay [4]: qHTS of pediatric cancer cell lines to identify multiple opportunities for drug repurposing: Confirmatory screen for BT-37 cells (AID 1347117). Further: nearly all actives have a fitted effect of over 55% in size. To be noted: BT-37 pediatric cancer cells, viability; activity change, negative = cytotoxic: at 45.9 µM (top of the series). A digest of the protocol:
as §1

Assay [5] can be described thus: qHTS of pediatric cancer cell lines to identify multiple opportunities for drug repurposing: Confirmatory screen for TC32 cells (AID 1347118).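 Further: cells exposed to compound for 48 h before the read; nearly all actives have a fitted effect of over 65% in size.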 In outline:
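Measured quantity: luminescence from CellTiter-Glo, reflecting metabolically active TC32 cells following 48 h of compound. Curves came straight from multi-point titrations, with 8 or 11 points in primary and 11 in confirmatory screening.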

Assay [6] can be described thus: qHTS of pediatric cancer cell lines to identify multiple opportunities for drug repurposing: Confirmatory screen for control Hh wild type fibroblast cells (AID 1347121). Further: nearly all actives have a fitted effect of over 70% in size. In outline:
as §1

Assay [7] is described as follows: qHTS of pediatric cancer cell lines to identify multiple opportunities for drug repurposing: Confirmatory screen for Rh41 cells (AID 1347123).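 Further: 48 h compound exposure; nearly all actives have a fitted effect of over 60% in size.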 In outline: as §1
The nature of assay [8]: qHTS of pediatric cancer cell lines to identify multiple opportunities for drug repurposing: Confirmatory screen for Rh18 cells (AID 1347125). Further: nearly all actives have a fitted effect of over 55% in size. In outline:
as §1

Assay [9] is described as follows: qHTS of pediatric cancer cell lines to identify multiple opportunities for drug repurposing: Confirmatory screen for OHS-50 cells (AID 1347128).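 Further: compound exposure lasted 48 h at 37 degrees C; nearly all actives have a fitted effect of over 55% in size.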 A digest of the protocol:
as §1

Assay [10] in a line: qHTS of pediatric cancer cell lines to identify multiple opportunities for drug repurposing: Confirmatory screen for SK-N-SH cells (AID 1347129).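 Further: cells exposed to compound for 48 h before viability read; nearly all actives have a fitted effect of over 60% in size.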 A digest of the protocol: as §1
A short description of assay [11]: qHTS of pediatric cancer cell lines to identify multiple opportunities for drug repurposing: Confirmatory screen for SJ-GBM2 cells (AID 1347116). Further: nearly all actives have a fitted effect of over 60% in size. In outline: as §2
Assay [12] is described as follows: qHTS of pediatric cancer cell lines to identify multiple opportunities for drug repurposing: Confirmatory screen for U-2 OS cells (AID 1347122). Further: nearly all actives have a fitted effect of over 65% in size. A digest of the protocol:
as §1

The nature of assay [13]: qHTS of pediatric cancer cell lines to identify multiple opportunities for drug repurposing: Confirmatory screen for RD cells (AID 1347124). A digest of the protocol: as §1
The nature of assay [14]: qHTS of pediatric cancer cell lines to identify multiple opportunities for drug repurposing: Confirmatory screen for Saos-2 cells (AID 1347127). Further: nearly all actives have a fitted effect of over 60% in size. In outline: as §1
Assay [15] is described as follows: qHTS of pediatric cancer cell lines to identify multiple opportunities for drug repurposing: Confirmatory screen for MG 63 (6-TG R) cells (AID 1347119). Further: nearly all actives have a fitted effect of over 55% in size. In outline:
as §1

The nature of assay [16]: qHTS of pediatric cancer cell lines to identify multiple opportunities for drug repurposing: Confirmatory screen for Rh30 cells (AID 1347126). Further: nearly all actives have a fitted effect of over 55% in size. In outline:
as §1

Records with an inconclusive call do not appear. Active and inactive are the calls of the source. The call rests on the fitted dose curve; in most records, active means well fitted curve in the direction sought with a large enough effect; inconclusive means small, poorly fitted or top-dose-only effect, or another doubt; inactive means no such curve, though single readings can be large; an effect the other way counts as inactive or inconclusive. Starred links: 1 amine or outer side, 2 acyl side, 3 side chain; linkers in the order of their positions; H or OH if unused. Positions of bridges follow the written chain, without caps; N, C: chain ends. Non-standard residues stand in square brackets, D forms with d. Residues, ends and D or L forms follow the SMILES beside them. Chains are numbered I, II in the order given. Actinocin(9to1) = Cc1c2oc3c(C)ccc(C(=O)[*:1])c3nc-2c(C(=O)[*:2])c(N)c1=O; NMeV = CN[CH](C(=O)O)C(C)C; Sar = CNCC(=O)O
Potency means the concentration at half of the fitted maximal effect.

With `Cc1c2oc3c(C)ccc(C(=O)NC4C(=O)NC(C(C)C)C(=O)N5CCCC5C(=O)N(C)CC(=O)N(C)C(C(C)C)C(=O)OC4C)c3nc-2c(C(=O)NC2C(=O)NC(C(C)C)C(=O)N3CCCC3C(=O)N(C)CC(=O)N(C)C(C(C)C)C(=O)OC2C)c(N)c1=O` (stereo not given) (I: TVP[Sar][NMeV] / II: TVP[Sar][NMeV]; ester I:1-I:C, II:1-II:C; linker I:N-II:N via Actinocin(9to1); configuration not given here), the Potency in assay [1] was 29.3 nM (active); in [2], 2.3 nM (active); in assay [3] it was 36.9 nM (active); in [4], 2.6 nM (active); in [5], 16.5 nM (active); in [7], 18.5 nM (active). The Potency was 29.3 nM (active) in assay [8], 36.9 nM (active) in [9] and 18.7 nM (active) in assay [10]. The Potency result in assay [6] was “inactive”.

Take `CC(=O)[C@]1(O)Cc2c(O)c3c(c(O)c2[C@@H](O[C@H]2C[C@H](N)[C@@H](O)[C@H](C)O2)C1)C(=O)c1ccccc1C3=O`: the Potency in assay [1] was 4140 nM (active); in assay [2], 329 nM (active); in assay [3] it was 2080 nM (active); in assay [11], 369 nM (active); in assay [4], 329 nM (active); in [5], 293 nM (active). In addition, the Potency is 1310 nM (active) in [12]; 329 nM (active) in assay [7]; 737 nM (active) in assay [13]; 6570 nM (active) in assay [8]; 1310 nM (active) in [9]; 209 nM (active) in assay [10]. In addition, the Potency result in assay [14] was “inactive”.

As for `COc1ccc(C(C)=O)c(O)c1`, the Potency result in [1], in [2], in [3], in [4], in [15] and in assay [6] was “inactive” each time. Besides, the Potency result in assay [12], in assay [7], in [13], in [8], in assay [9] and in assay [10] was “inactive” in each case.

Turning to `COc1cccc2c1C(=O)c1c(O)c3c(c(O)c1C2=O)C[C@@](O)(C(=O)CO)C[C@H]3O[C@H]1C[C@H](N)[C@H](O)[C@H](C)O1`, the Potency in assay [1] is 1470 nM (active); in [2], 369 nM (active); in assay [3], 3690 nM (active); in assay [11], 928 nM (active); in assay [4], 293 nM (active); in [5], 261 nM (active). The Potency in assay [12] was 13100 nM (active); in assay [7], 928 nM (active); in assay [13] it was 5220 nM (active); in [8], 1470 nM (active); in [9], 2610 nM (active); in assay [10], 590 nM (active).

For the compound `CC(C)C[C@H](NC(=O)CNC(=O)c1cc(Cl)ccc1Cl)B1OC(=O)CC(CC(=O)O)(C(=O)O)O1` (stereo not given in full), the Potency was 414 nM (active) in [1]; 233 nM (active) in assay [2]; 165 nM (active) in assay [3]; 147 nM (active) in assay [11]; 522 nM (active) in [4]; 465 nM (active) in assay [5]. The Potency was 16500 nM (active) in assay [6]; 827 nM (active) in assay [12]; 233 nM (active) in assay [7]; 414 nM (active) in [13]; 369 nM (active) in [8]; 2330 nM (active) in [16]. Also, the Potency in assay [14] was 4650 nM (active); in [9], 585 nM (active). In addition, the Potency entry in assay [10] was “inactive”.

Take `COc1cccc2c1C(=O)c1c(O)c3c(c(O)c1C2=O)C[C@@](O)(C(C)=O)C[C@H]3O[C@H]1C[C@H](N)[C@H](O)[C@H](C)O1`: the Potency is 1310 nM (active) in [1]; 185 nM (active) in assay [2]; 3690 nM (active) in assay [3]; 1310 nM (active) in assay [11]; 165 nM (active) in [4]; 117 nM (active) in assay [5]. For the same compound, the Potency is 233 nM (active) in assay [15]; 7370 nM (active) in assay [12]; 585 nM (active) in assay [7]; 2610 nM (active) in [13]; 2610 nM (active) in [8]; 2080 nM (active) in assay [9]. In assay [10], the Potency is 662 nM (active).

For the compound `CO[C@@H]1[C@@H](O)[C@H](O)[C@@H](n2c3c(Cl)cccc3c3c4c(c5c6cccc(Cl)c6[nH]c5c32)C(=O)NC4=O)O[C@@H]1CO`, the Potency in [1] was 4650 nM (active); in assay [2] it was 1650 nM (active); in assay [11], 5220 nM (active); in assay [4] it was 827 nM (active); in [5], 737 nM (active); in [15], 1310 nM (active). The Potency was 4140 nM (active) in [12]; 5850 nM (active) in assay [7]; 6570 nM (active) in [8]; 2610 nM (active) in [9]; 2640 nM (active) in assay [10]. The Potency result in [6] and in assay [16] was “inactive” throughout.

With `C=CC(=O)Nc1ccc2ncnc(Nc3ccc(OCc4cccc(F)c4)c(Cl)c3)c2c1`, the Potency in assay [1] is 10400 nM (active); in assay [2], 20800 nM (active); in assay [3], 7370 nM (active); in assay [11], 2610 nM (active); in assay [4] it was 9270 nM (active); in assay [5], 7370 nM (active). The Potency was 8270 nM (active) in assay [15]; 465 nM (active) in [7]; 1470 nM (active) in [13]; 16500 nM (active) in [8]; 7370 nM (active) in [14]; 6570 nM (active) in assay [9]. Also, the Potency in assay [10] was 16600 nM (active).

As for `O=C1NCCc2[nH]c(-c3ccncc3)cc21`, the Potency in assay [1] is 2330 nM (active); in assay [3] it was 4140 nM (active); in assay [4], 2330 nM (active); in [5] it was 4140 nM (active); in assay [15], 8270 nM (active); in assay [12] it was 2930 nM (active). The Potency in assay [7] was 2330 nM (active); in assay [14] it was 3690 nM (active); in assay [9] it was 2930 nM (active); in [10], 2090 nM (active). For the same compound, in [6], the Potency entry is “inactive”.

In the case of `C[C@H]1[C@@H](OC(=O)CCC(=O)O)O[C@@H]2O[C@@]3(C)CC[C@@H]4[C@H](C)CC[C@@H]1[C@@]24OO3`, the Potency in assay [2] was 16500 nM (active); in assay [3], 23300 nM (active); in assay [11] it was 1170 nM (active); in [4], 3690 nM (active); in [5], 9270 nM (active); in [15] it was 20800 nM (active). For the same compound, the Potency in assay [12] was 13100 nM (active); in assay [7], 5850 nM (active); in assay [13] it was 1040 nM (active); in [14], 1310 nM (active); in [9], 3290 nM (active). Further, in [6], the Potency result was “inactive”.

For `O=C(C=Cc1ccc(CN(CCO)CCc2c[nH]c3ccccc23)cc1)NO`, the Potency in assay [1] was 1170 nM (active); in assay [3], 261 nM (active); in assay [12], 165 nM (active); in assay [7], 58.5 nM (active); in [8], 233 nM (active); in assay [16], 414 nM (active). In addition, the Potency in assay [10] is 118 nM (active).

For `O=C(Nc1cc2cc[nH]c2cn1)c1ccccc1`, the Potency was 14700 nM (active) in [1]; 14700 nM (active) in [2]; 9270 nM (active) in [4]; 1850 nM (active) in [5]; 14700 nM (active) in assay [6]; 8270 nM (active) in [8]. In addition, the Potency was 10400 nM (active) in [9] and 10500 nM (active) in assay [10]. For the same compound, in assay [12], the Potency entry was “inactive”.
